In the library only some 4.8% were active in any assay of this set; here they are far more common.
Casp1 inh: blocks human caspase-1 allosterically or competitively; Potency, µM (top dose mostly 57.5 µM), usual class: inhibitors; AID 900; Caspase-1 enzyme, Ac-WEHD-AFC fluorogenic rate; P29466; actives 0.03% (n = 75,000)
Caspase-7 inhib: caspase-7 (human) inhibition, allosteric or competitive; recombinant caspase-7, Ac-DEVD-AFC fluorescence rate; Potency, µM (series often up to 57.5 µM), usual class: inhibitors; P55210; actives 0.02% (n = 75,000); active = well fitted inhibition curve with a large enough effect in the main read-out, with a control signal flat, not every such curve was filed as active; inconclusive = small, poorly fitted or top-dose-only effect, or a change in a side signal
ERK AVP block: vasopressin-driven ERK pathway inhibition | HEK293-V1b, vasopressin-stimulated pERK AlphaScreen | Potency, µM (series often up to 57.5 µM), hits mostly inhibitors | actives 0.99% (n = 72,000); also: nearly all actives have a fitted effect of over 55% in size
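HEK293 cells stably expressing V1b receptor, seeded overnight in 1% FBS, were treated with compounds for 30 min at 37C, then stimulated 5 min with 25 nM vasopressin; phospho-ERK read by AlphaScreen SureFire after lysis.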
HEK293 cAMP ctrl: raises cAMP in parental HEK293 cells, TSHR agonist counter-screen. Potency, µM (top dose mostly 57.1 µM), most hits filed as activators. parental HEK293 CNG cAMP sensor, membrane potential fluorescence. actives 2.5% (n = 73,000); also: nearly all actives have a fitted effect of over 55% in size
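Counterscreen for endogenous-receptor signalling: CNG-channel HEK 293 cells report cAMP rise by membrane depolarization. After 60 min dye equilibration with 100 uM RO 20-1724, compounds incubated 30 min before bottom-read fluorescence at 590 nm.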
TSHR ag: agonists of human thyroid stimulating hormone receptor. P16473. HEK293-CNG-TSHR cells (CNG channel as cAMP sensor), membrane potential dye, cAMP. Potency, µM (highest dose often 57.1 µM), actives largely listed as activators. actives 0.48% (n = 73,000); active = well fitted activation curve with a large enough effect in the main read-out, with a control signal flat, not every such curve was filed as active; inconclusive = small, poorly fitted or top-dose-only effect, or a change in a side signal; inactive = no such curve, though single readings can be large or run the other way; reference of the percent scale not stated here;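 also: the control signal comes from parental cells without the receptor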
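HEK 293 cells stably expressing TSHR and a modified CNG channel, with CNG-only parental cells as counterscreen, were preloaded 60 min at room temperature with membrane potential dye containing 100 uM RO 20-1724. Compound exposure was 30 min, and depolarization was read as fluorescence at 590 nm.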
ALOX15 inhib: blocks human 15-lipoxygenase activity. purified 15hLO-1, xylenol orange hydroperoxide absorbance. Potency, µM (titrated, usually from 57.1 µM), most hits filed as inhibitors. actives 1.4% (n = 74,000); also: nearly all actives have a fitted effect of over 55% in size
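Purified human 15hLO-1 (40 nM) in 25 mM Hepes pH 7.5, 0.01% Triton X-100, preincubated 15 min RT with compound, then 50 uM arachidonic acid for 6 min. Hydroperoxide read by ferrous/xylenol orange, 30 min; 573/405 nm absorbance ratio gave progress.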
Hits are given with their value; ! = not confirmed by another sample; [ ] = another dose, or the depositor's remark. Unless noted, calls follow the shape of the dose curve; as a rule, active = well fitted curve in the direction sought with a large enough effect; inconclusive = small, poorly fitted or top-dose-only effect, or another doubt; inactive = no such curve, though single readings can be large; an effect the other way counts as inactive or inconclusive.

Results for Cc1ccc(-n2ncc3c(=O)n(CC(=O)N4CCCc5ccccc54)cnc32)cc1C ?
Casp1 inh: inactive; Caspase-7 inhib: inactive; ERK AVP block: 25µM; HEK293 cAMP ctrl: inactive; TSHR ag: inactive; ALOX15 inhib: inactive

How did CC(C)NCC(O)Cn1c2c(c3ccccc31)CCc1c-2cnn1-c1ccccc1 (stereo not given) do in these assays?
Casp1 inh: inactive; Caspase-7 inhib: inactive; ERK AVP block: inconclusive; HEK293 cAMP ctrl: inactive; TSHR ag: inconclusive; ALOX15 inhib: 12.6µM

What do the screens show for `O=C(Cn1cnc2c(cnn2-c2ccc(F)cc2)c1=O)N1CCCc2ccccc21`?
Casp1 inh: inactive; Caspase-7 inhib: inactive; ERK AVP block: inconclusive; HEK293 cAMP ctrl: inactive; TSHR ag: inactive; ALOX15 inhib: inconclusive

What do the screens show for `CC1=C(C(=O)Nc2ccccc2)C(c2ccco2)C(C#N)=C(SCC(=O)Nc2cccc(C)c2C)N1` (stereo not given)?
Casp1 inh: inactive; Caspase-7 inhib: inactive; ERK AVP block: inactive; HEK293 cAMP ctrl: inactive; TSHR ag: inactive; ALOX15 inhib: inactive

How did C=CC(C1=CC(=O)C(OC)=C(OC)C1=O)c1ccccc1 (stereo not given) do in these assays?
Casp1 inh: inactive; Caspase-7 inhib: inactive; ERK AVP block: inactive; ALOX15 inhib: inconclusive

Results for Cn1c(=O)c(C(=O)c2ccccc2)nc2ccccc21 ?
Casp1 inh: inactive; Caspase-7 inhib: inactive; ERK AVP block: inactive; HEK293 cAMP ctrl: inactive; TSHR ag: inactive; ALOX15 inhib: inactive

What do the screens show for `Nc1cc(C(=O)OCC(=O)NCc2ccco2)ccc1Cl`?
Casp1 inh: inactive; Caspase-7 inhib: inactive; ERK AVP block: inactive; HEK293 cAMP ctrl: inactive; TSHR ag: inactive; ALOX15 inhib: inactive

Results for CCn1nnnc1NCc1cccn1C ?
Casp1 inh: inactive; Caspase-7 inhib: inactive; ERK AVP block: inactive; HEK293 cAMP ctrl: 25.1µM; TSHR ag: inconclusive; ALOX15 inhib: inactive

What do the screens show for `O=C(O)/C=C\c1c2ccc(=O)c(O)c-2oc2c(O)c(O)ccc12`?
Casp1 inh: inactive[11.5 µM]; Caspase-7 inhib: inactive[11.5 µM]; ERK AVP block: inconclusive; HEK293 cAMP ctrl: inactive[11.4 µM]; TSHR ag: inactive[11.4 µM]; ALOX15 inhib: 1.6µM

Results for CCOC(=O)c1c(NC(=O)c2cc(C3CC3)on2)sc2c1CCCC2 ?
Casp1 inh: inactive; Caspase-7 inhib: inactive; ERK AVP block: inactive; HEK293 cAMP ctrl: inactive; TSHR ag: inactive; ALOX15 inhib: inactive

How did Oc1cccc(Nc2nc(NCC3CCCO3)c3ccccc3n2)c1 (stereo not given) do in these assays?
Casp1 inh: inactive; Caspase-7 inhib: inactive; ERK AVP block: 16µM; HEK293 cAMP ctrl: inconclusive; TSHR ag: inconclusive; ALOX15 inhib: inconclusive

Results for Cc1cc(C(=O)CSc2nncs2)c(C)n1-c1ccc2c(c1)OCO2 ?
Casp1 inh: inactive; Caspase-7 inhib: inactive; ERK AVP block: 31.6µM; HEK293 cAMP ctrl: inconclusive; TSHR ag: inconclusive; ALOX15 inhib: inactive

Results for Cc1ccc(C)c(S(=O)(=O)C(C#N)c2nc3ccccc3nc2N2CCOCC2)c1 (stereo not given) ?
Caspase-7 inhib: inconclusive; ERK AVP block: inactive; HEK293 cAMP ctrl: inactive; TSHR ag: inactive; ALOX15 inhib: inactive

Results for Cc1ccc(C)c(S(=O)(=O)C(C#N)c2nc3ccccc3nc2N2CCCC2)c1 (stereo not given) ?
Caspase-7 inhib: inconclusive; ERK AVP block: inconclusive; HEK293 cAMP ctrl: inactive; TSHR ag: inactive; ALOX15 inhib: 13µM

What do the screens show for `CCNc1ncc2nc(-c3ccccc3)c(=O)n(C)c2n1`?
Caspase-7 inhib: inconclusive; ERK AVP block: inactive; HEK293 cAMP ctrl: inactive; TSHR ag: inactive; ALOX15 inhib: inactive

Results for CC/C=C\C/C=C\C/C=C\CCCCCCCC(=O)O ?
Casp1 inh: inactive; Caspase-7 inhib: inactive; ERK AVP block: inactive; HEK293 cAMP ctrl: inactive; TSHR ag: inactive; ALOX15 inhib: 0.126µM

Results for CCCSC1=N/C(=C\C=C\c2ccco2)C(=O)S1 ?
Casp1 inh: inconclusive; Caspase-7 inhib: inconclusive; ERK AVP block: inactive; HEK293 cAMP ctrl: inactive; TSHR ag: inactive; ALOX15 inhib: 2.5µM

Results for CCc1ccc(NC(=O)Nc2cccs2)cc1 ?
Casp1 inh: inactive; Caspase-7 inhib: inactive; ERK AVP block: inactive; HEK293 cAMP ctrl: inactive; TSHR ag: inactive; ALOX15 inhib: 25µM

What do the screens show for `Cc1ccsc1-c1nc(CSCC(=O)NCc2ccc3c(c2)OCO3)c(C)o1`?
Casp1 inh: inactive; Caspase-7 inhib: inactive; ERK AVP block: inconclusive; HEK293 cAMP ctrl: inactive; TSHR ag: 20µM; ALOX15 inhib: inactive

How did CN(C)c1ccc(-c2cncnc2NCc2ccccc2)cc1 do in these assays?
Casp1 inh: inactive; Caspase-7 inhib: inactive; ERK AVP block: 25.1µM; HEK293 cAMP ctrl: inactive; TSHR ag: inactive; ALOX15 inhib: inactive

Results for Cc1ccccc1C(N)=O ?
Casp1 inh: inactive; Caspase-7 inhib: inactive; ERK AVP block: inactive; HEK293 cAMP ctrl: inactive; TSHR ag: inactive; ALOX15 inhib: inactive

What do the screens show for `CC1=C(/C=C/C(C)=C/C=C/C(C)=C/C=C/C=C(C)/C=C/C=C(C)/C=C/C(=O)[C@]2(C)CC(O)CC2(C)C)C(C)(C)CC(O)C1` (stereo not given in full)?
Casp1 inh: inactive; Caspase-7 inhib: inactive; ERK AVP block: inactive; ALOX15 inhib: 3.2µM

How did COC(=O)c1oc2ccc(Br)cc2c1NC(=O)CCCN1C(=O)c2ccccc2C1=O do in these assays?
Casp1 inh: inactive; Caspase-7 inhib: inactive; HEK293 cAMP ctrl: inactive; TSHR ag: inactive; ALOX15 inhib: inactive

What do the screens show for `CCOC(=O)C1=C(N)OC2=C(C(=O)CC(C)(C)C2)C1c1ccoc1` (stereo not given)?
Casp1 inh: inactive; Caspase-7 inhib: inactive; ERK AVP block: inactive; HEK293 cAMP ctrl: 12.6µM; TSHR ag: inconclusive; ALOX15 inhib: inactive

Results for COc1ncc2nc(-c3cccs3)c(=O)n(Cc3ccc(F)cc3)c2n1 ?
Caspase-7 inhib: inconclusive; ERK AVP block: inactive; HEK293 cAMP ctrl: inconclusive; TSHR ag: inconclusive; ALOX15 inhib: inactive

Results for O=C(O)COCCN1CCN([C@@H](c2ccccc2)c2ccc(Cl)cc2)CC1 ?
Casp1 inh: inactive; Caspase-7 inhib: inactive; ERK AVP block: inactive; HEK293 cAMP ctrl: inactive; TSHR ag: inactive; ALOX15 inhib: inactive

Results for O=C(CN1CCOCC1)N1CCN(S(=O)(=O)c2ccccc2)C1c1ccccc1 (stereo not given) ?
Casp1 inh: inactive; Caspase-7 inhib: inactive; ERK AVP block: inactive; HEK293 cAMP ctrl: inconclusive; TSHR ag: inconclusive; ALOX15 inhib: inactive

Results for NC(CCC(=O)N[C@@H](CS)C(=O)NCC(=O)O)C(=O)O (stereo not given in full) ?
Casp1 inh: inactive; Caspase-7 inhib: inactive; ERK AVP block: inactive; ALOX15 inhib: inconclusive

How did COc1ccc(-c2noc(C)c2-c2ccc3ccccc3n2)c(O)c1 do in these assays?
Casp1 inh: inactive; Caspase-7 inhib: inactive; ERK AVP block: inactive; HEK293 cAMP ctrl: inactive; TSHR ag: inactive; ALOX15 inhib: 15.8µM

Screening results deposited in PubChem by National Center for Advancing Translational Sciences (NCATS).
